{"source": "PubChem BioAssay (NCI)", "note": "This is part of a sample that, as a whole, favours compounds with a hit. Of some 79,000 tested, about 15% had one in any assay. The source made the active and inactive calls. Cut-off read from the data, not from the text of the source: active = growth inhibition above about 70%; inactive = the rest."}
{"assay": "NCI Yeast Anticancer Drug Screen. Data for the rad50EPP+ strain (AID 151);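 note: 0% = growth of vehicle-treated control cultures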", "conditions": "S. cerevisiae rad50 mutant strain, at 3.7 µM, stronger effect = higher value", "how_it_was_run": "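Measured: growth inhibition of rad50EPP+ yeast. Reference: vehicle-treated controls. Screen uses strains with defined genetic alterations in DNA damage repair or cell cycle control.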"}
{"compound": "O=Cc1ccccc1B(O)O", "growth inhibition": "79% (active)"}
{"compound": "O=C(O)[C@H]1[C@@H](C2CCCCC2)O[C@@H](C2CCCCC2)O[C@H]1C(F)(F)F", "growth inhibition": "-1% (inactive)"}
{"compound": "N#C/C(=C1C=C/C(=N\\O)C(Cl)=C\\1)c1ccccc1", "growth inhibition": "16% (inactive)"}
{"compound": "Nc1nc(Nc2ccccc2)nc(Nc2ccccc2)n1", "growth inhibition": "-6% (inactive)"}
{"compound": "COc1ccc(/C=C2\\S/C(=N/Nc3nc(-c4ccccc4)cs3)NC2=O)cc1OC", "growth inhibition": "63% (inactive)"}
{"compound": "CC(O)CN1C(=O)c2cccc3cc([N+](=O)[O-])cc(c23)C1=O", "note": "(stereo not drawn)", "growth inhibition": "8% (inactive)"}
{"compound": "Cn1c(COc2ccc(/C=N/NC(=O)CCC(=O)N/N=C/c3ccc(OCc4c[n+]5ccccc5n4C)cc3)cc2)c[n+]2ccccc12", "growth inhibition": "-7% (inactive)"}
{"compound": "O=S(=O)(CCC[C@H]1[C@@H](CCOCc2ccccc2)C2CCCN1O2)c1ccccc1", "note": "(stereo partly drawn)", "growth inhibition": "-1% (inactive)"}
{"compound": "CCC(C)/C(C)=N/NC(N)=O", "note": "(stereo not drawn)", "growth inhibition": "-1% (inactive)"}
{"compound": "Nc1c([N+](=O)[O-])cc2c3c(cccc13)CC2", "growth inhibition": "32% (inactive)"}
{"compound": "NCC(O)CSCc1ccc(Cl)cc1", "note": "(stereo not drawn)", "growth inhibition": "-4% (inactive)"}
{"compound": "[O-]c1c2cc(-[n+]3c(-c4ccccc4)cc(-c4ccccc4)cc3-c3ccccc3)cc1COCCOCCOCCOCCOC2", "growth inhibition": "0% (inactive)"}
{"compound": "C[Si](C)(C)Cc1ccccc1C(=O)O", "growth inhibition": "1% (inactive)"}
